Screens from PubChem.
Rows were chosen to be rich in hits. Some 1.7% of all compounds tested hit in one or more screens of this group.
SARS 3CLpro inh = SARS-CoV 3CLpro protease inhibition | P0C6X7 | recombinant SARS-CoV 3CLpro, quenched FRET peptide cleavage | inhibition, % at 6 µM | hit rate 0.14% among 290,000 | AID 1706; in the data active means inhibition above about 12%
SSB-PriA inh = K. pneumoniae PriA-SSBct interaction inhibition; inhibition, % at 33 µM; AlphaScreen SSBct-PriA binding, biotinylated peptide; hit rate 0.6% among 430,000; in the data active means inhibition mostly above about 37%, no sharp cut-off; inactive means mostly below about 20%;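 further: plate controls were negative control peptide for no effect and reference peptide for full effect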
CCHF vOTU inh-1 = blocks the CCHF virus ovarian tumor domain protease. hit rate 0.55% among 370,000. inhibition, % at 11.5 µM. CCHFV vOTU protease, Pep-AMC fluorescence; further: 0% = vehicle wells with enzyme and 100% = no enzyme wells
VHR inh abs = blocks human VHR1 dual specificity phosphatase; AID 1654; inhibition, % at 13.3 µM; recombinant VHR phosphatase, pNPP absorbance; hit rate 0.52% among 290,000; P51452; in the data active means inhibition above about 50%
RecA splice inh = blocks M. tuberculosis RecA intein splicing | hit rate 0.75% among 290,000 | AID 2221 | P9WHJ3 | inhibition, % (concentration not given with the values) | cell-free RecA intein splicing, fluorescence; in the data active means inhibition above about 30%;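 further: 0% = vehicle wells and 100% = reference inhibitor control wells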
Target sequence (P9WHJ3 whole entry, looked up, canonical isoform): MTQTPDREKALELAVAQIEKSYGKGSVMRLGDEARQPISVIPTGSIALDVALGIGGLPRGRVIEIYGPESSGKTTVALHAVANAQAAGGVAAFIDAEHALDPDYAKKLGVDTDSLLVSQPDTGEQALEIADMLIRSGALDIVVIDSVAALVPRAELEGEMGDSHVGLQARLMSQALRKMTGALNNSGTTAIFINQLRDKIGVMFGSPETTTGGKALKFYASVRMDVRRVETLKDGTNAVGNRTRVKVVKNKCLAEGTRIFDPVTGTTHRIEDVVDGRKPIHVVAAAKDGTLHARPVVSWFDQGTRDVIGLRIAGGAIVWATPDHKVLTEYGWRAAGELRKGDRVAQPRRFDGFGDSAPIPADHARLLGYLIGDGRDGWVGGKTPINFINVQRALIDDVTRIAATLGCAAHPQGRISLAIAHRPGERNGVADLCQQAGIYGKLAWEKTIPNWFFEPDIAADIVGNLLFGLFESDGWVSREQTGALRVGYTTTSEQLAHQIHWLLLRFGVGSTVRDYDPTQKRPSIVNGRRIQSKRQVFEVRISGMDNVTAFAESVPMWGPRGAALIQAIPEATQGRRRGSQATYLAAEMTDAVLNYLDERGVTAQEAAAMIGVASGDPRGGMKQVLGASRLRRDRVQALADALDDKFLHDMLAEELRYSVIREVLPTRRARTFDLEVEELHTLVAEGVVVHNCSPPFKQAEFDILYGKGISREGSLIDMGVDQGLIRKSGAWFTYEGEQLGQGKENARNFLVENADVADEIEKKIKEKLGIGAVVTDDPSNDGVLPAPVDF
GFP chromophore = counter-screen GFP chromophore formation inhibition; shares compounds with RecA splice inh; cell-free GFP chromophore formation, fluorescence; EC50, µM; hit rate 83% among 2,100; AID 434968; call rule not given here
CCHF vOTU inh-2 = CCHFV vOTU protease inhibition, confirmation; shares compounds with CCHF vOTU inh-1; hit rate 17% among 1,900; inhibition, % at 11.5 µM; Recombinant CCHFV vOTU, Pep-AMC fluorescence; AID 686976
* hit, by the source's call; x = no result given. Unless noted, no stated cut-off is given here; in the data, active means inhibition above about 30%; inactive means the rest.

SMILES	SARS 3CLpro inh	SSB-PriA inh	CCHF vOTU inh-1	VHR inh abs	RecA splice inh	GFP chromophore	CCHF vOTU inh-2
COc1ccc(N(C(=O)c2ccco2)S(=O)(=O)c2cccs2)cc1	0	-17	5	14	33*	>38	x
Cc1ccc2c(c1)[C@@H]1CN(C)CC[C@@H]1N2S(=O)(=O)c1ccc([N+](=O)[O-])cc1	-1	13	-7	5	-1	x	x
O=S(=O)(Nc1ccc(O)c2ccccc12)c1ccc(F)cc1	x	8	81*	x	94*	0.15*	5
C/C(=N/NC(=O)CCn1c2ccccc2c2ccccc21)c1ccc(Cl)s1	x	-11	x	x	x	x	x
Cc1cc(F)ccc1NC(=O)Cn1c(=O)nc(-c2ccccc2F)c2cc(Cl)ccc21	x	0	x	x	x	x	x
COC(=O)c1cc(OC)c(OC)cc1Nc1nc2ccccc2nc1NS(C)(=O)=O	x	-8	x	x	x	x	x
O=C1C=C(N(CCO)Cc2ccccc2)c2ccccc2C1=O	3	29	x	-4	88*	0.6*	x
N#C/C(=N\Nc1ccc(S(=O)(=O)N2CCc3ccccc32)cc1)C(N)=S	3	x	8	24	31*	32*	x
CCCN1CCCc2cc(CCNC(=O)C(=O)Nc3cc(C)ccc3C)ccc21	x	29	x	x	x	x	x
O=C(NCCn1nc(-n2cncn2)ccc1=O)c1ccc(-n2cccc2)cc1	x	1	x	x	x	x	x
CN(C)C[C@H]1CSCCCN1C(=O)c1cccc(Cl)c1	x	-11	x	x	x	x	x
CCOC(=O)c1nn(-c2ccccc2C)c(=O)c2c(N)scc12	0	2	19	37	48*	>38	x
O=C(Cn1nc(-c2ccco2)ccc1=O)NCCn1nc(-n2cncn2)ccc1=O	x	-11	x	x	x	x	x
CCC(=O)Nc1nc(-c2ccccn2)cs1	x	18	x	x	x	x	x
Cc1[nH]n(-c2ccccc2)c(=O)c1C(c1ccc(O)c([N+](=O)[O-])c1)c1c(C)[nH]n(-c2ccccc2)c1=O	6	-18	70*	x	86*	2.3*	-8
N#Cc1c(NCCN)nc(-c2ccco2)c2c1CCCC2	-4	2	-10	20	-7	x	x
CS(=O)(=O)c1nc([N+](=O)[O-])nn1CCCc1ccccc1	x	-9	x	x	51*	26*	x
CCCCCCCCCCOC(=O)Cn1c(COc2ccccc2C)[n+](C)c2ccccc21	4	1	x	4	57*	7.6*	x
CCCCc1ccc(NC(=O)CN(Cc2ccc(OC)cc2)S(=O)(=O)c2cccnc2)cc1	x	-3	x	x	x	x	x
Cc1ccc(S(=O)(=O)N=C2C=C(Nc3cccc(C(=O)O)c3)C(=O)c3ccccc32)c(C)c1	x	15	x	x	x	x	x
O=S(=O)(c1ccccc1)c1ncc(C(F)(F)F)cc1Cl	0	-9	17	6	63*	25*	x
CC[C@H](C)c1ccccc1OCC(=O)Nc1ccc(S(=O)(=O)N2CCc3ccccc32)cc1	x	-5	x	x	x	x	x
O=C(O)c1ccc(NC2=C(n3nnc4ccccc43)C(=O)c3ccccc3C2=O)cc1	1	-5	87*	25	88*	5.6*	89*
CC(C)c1cc(=O)[nH]c(-n2nc(-c3cccs3)cc2NC(=O)c2ccc(F)cc2F)n1	x	8	x	x	x	x	x
COc1ccc(CNC(=O)Cn2nc(C(F)(F)F)c3c2CCC3)cc1	-2	-7	9	18	-1	x	x
SMILES	SARS 3CLpro inh	SSB-PriA inh	CCHF vOTU inh-1	VHR inh abs	RecA splice inh	GFP chromophore	CCHF vOTU inh-2
N#Cc1ccsc1NC(=O)C(c1ccccc1)c1ccccc1	x	-19	x	x	x	x	x
COc1cc(NC(=O)C2(c3cccs3)CCCC2)c2ncccc2c1	x	-6	x	x	x	x	x
Cc1cccc(NC(=O)CSc2nnc(CNC(=O)Cc3ccccc3)n2-c2cccc(Cl)c2)c1	x	14	x	x	x	x	x
O=C(Cc1csc(NC(=O)Nc2ccc(Cl)cc2)n1)Nc1ccc(Br)cc1	x	-9	x	x	x	x	x
COc1cccc(C(c2c(C)[nH]n(-c3ccccc3)c2=O)c2c(C)[nH]n(-c3ccccc3)c2=O)c1O	x	9	99*	x	66*	1.5*	-4
CCC(CNc1cc(OC)cc2cccnc12)NC1CCCCC1 (stereo not drawn)	5	4	110*	54*	67*	25*	102*
N#CC1=C(N)Oc2n[nH]c(-c3cccs3)c2C1c1cccnc1 (stereo not drawn)	-11	2	0	14	69*	>38	x
N#CCCN(C(=O)COC(=O)CCC(=O)c1cccs1)c1ccccc1	x	0	-11	x	x	x	x
Cc1ccc(S(=O)(=O)NCC2CCC(C(=O)NCCCN3CCC(C)CC3)CC2)cc1 (stereo not drawn)	x	x	3	x	x	x	x
Cc1[nH]n(-c2ccccc2)c(=O)c1C(c1ccc([N+](=O)[O-])cc1)c1c(C)[nH]n(-c2ccccc2)c1=O	-5	57	x	-6	95*	1.6*	x
Nc1ccc(N2CCCCC2)c2nonc12	6	29	111*	16	75*	11*	34*
O=C(NCCCCN1CCCC1)c1cnc2ccccc2n1	x	0	x	x	x	x	x
COc1cccc(C(c2c(C)[nH]n(-c3ccccc3)c2=O)c2c(C)[nH]n(-c3ccccc3)c2=O)c1OC	2	18	56*	5	94*	1.8*	-8
CC(=O)Oc1ccc(/C=C2/C(=O)N(c3ccccc3)N=C2C)cc1	1	-3	103*	4	93*	3.5*	-12
CCN(CC)c1ccc(C(=O)NN)cc1	3	9	-12	16	0	x	x
COc1cc(/C=C2/C(=O)N(c3cccc(Br)c3)N=C2C)cc(OC)c1O	5	3	92*	63	87*	4.3*	-26
Cc1ccc(NC(=S)N2CCC(NC(=O)c3ccc(C)cc3)CC2)cc1	-2	-7	3	-26	x	x	x
COc1ccc(NC(=O)CC(NCc2ccccn2)C(=O)O)cc1 (stereo not drawn)	1	-8	-5	18	-8	x	x
CCOC(=O)C(C(=O)OCC)c1cc(Br)c2noc3c2c1C(=O)c1ccccc1-3	-3	17	35*	0	82*	3.3*	11
CN1CCc2cc(C(CNC(=O)C(=O)NCC3CCCO3)N(C)C)ccc21 (stereo not drawn)	x	-3	x	x	x	x	x
COCC(=O)NCCSc1c(-c2ccc(F)cc2)[nH]c2ccccc12	x	-2	x	x	x	x	x
Cc1ccccc1N1C(=O)c2ccccc2C1Nc1cccnc1 (stereo not drawn)	-5	-2	8	17	33*	>38	x
N#CC(C#N)C(c1ccsc1)c1c(-c2ccccc2)[nH][nH]c1=O (stereo not drawn)	-3	-14	2	-6	86*	7.6*	x
CCCc1[nH]nc2c1C(c1ccccc1OC)C(C#N)=C(N)O2 (stereo not drawn)	0	-3	5	21	61*	20*	x
Cc1nn(-c2ncc(NC(=O)Cc3ccc(F)cc3)cn2)c(C)c1C	x	-8	x	x	x	x	x
COc1ccc(C2=NN(c3ccccc3)C(=O)/C2=C\c2ccc(O)c(OC)c2)cc1	2	21	2	-7	93*	2.6*	x
